In PubChem BioAssay (NCI) one finds growth data, which are given here for 15 molecules.

Some test systems named below: HCT-15 colon; HT29 colon; SNB-75 CNS; SNB-19 CNS; PC-3 prostate; SK-MEL-5 melanoma; LOX IMVI melanoma; SK-MEL-28 melanoma; UACC-62 melanoma.
What all share (assay): NCI-60 one-dose screen, 48 h (100 = growth as untreated, 0 = no growth, -100 = all killed)
Holding throughout (conditions): 10 µM

The panel holds about 83,000 compounds, 20% with a hit somewhere; the sample as a whole holds those more often.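 Compound tested at a single concentration for 48 hours in 96-well plates; a percent growth value below 10 was scored as active.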 Values without a mark were called inactive. The source made the active and inactive calls.

For the molecule `COc1ccc(/C=C2\CCCC3=C2N=C2SC(C)=CN2C3c2ccc(OC)cc2)cc1` (centres undefined), the growth in the test on HCT-15 colon was 102%; with HT29 colon, 104%; with SNB-75 CNS, 97.7%; in the test on SNB-19 CNS, 100%; in the test on PC-3 prostate, 99.9%; with SK-MEL-5 melanoma, 92.3%. The growth with LOX IMVI melanoma was 91.5%; with SK-MEL-28 melanoma it was 96.2%.

Turning to `CCOC(=O)CN(c1sc(C)c(C)c1C(=O)OCC)S(=O)(=O)c1ccc(C)cc1`, the growth is 99.3% in the test with HCT-15 colon; 111% in the test on HT29 colon; 91.7% in the test on SNB-75 CNS; 86.6% in the test on SNB-19 CNS; 74.5% with PC-3 prostate; 73.2% in the test with SK-MEL-5 melanoma. The figures for the growth with UACC-62 melanoma, in the test with LOX IMVI melanoma and in the test on SK-MEL-28 melanoma were 68.2%, 87.4% and 102%, respectively.

For the molecule `CC(C)(C)OC(=O)CC(S(=O)(=O)c1ccccc1)S(=O)(=O)c1ccccc1`, the growth is 77.9% with HCT-15 colon; 104% in the test on HT29 colon; 99.2% in the test with SNB-75 CNS; 95.2% in the test on SNB-19 CNS; 101% with PC-3 prostate; 94.2% with SK-MEL-5 melanoma. Besides, the growth is 103% in the test on UACC-62 melanoma, 94.7% in the test with LOX IMVI melanoma and 105% with SK-MEL-28 melanoma.

For `COc1cc(/C=C2\CCCC3C2=Nc2ccccc2NC3c2cc(OC)c(OC)c(OC)c2)cc(OC)c1OC` (centres undefined), the growth in the test on HCT-15 colon is 6.11% (active); with HT29 colon, -3.94% (active); in the test with SNB-75 CNS, 54.5%; with SNB-19 CNS, 64.4%; in the test with PC-3 prostate, 38.2%; in the test with SK-MEL-5 melanoma, -52% (active). Besides, the growth was -32.6% (active) in the test on UACC-62 melanoma, -62% (active) with LOX IMVI melanoma and 29.4% with SK-MEL-28 melanoma.

For `NC1=CC(=O)C(=O)c2cccnc21`, the growth in the test with HCT-15 colon is 66.7%; in the test on HT29 colon, 103%; in the test on SNB-75 CNS it was 45.5%; in the test on SNB-19 CNS, 66.5%; with PC-3 prostate, 78.2%; with SK-MEL-5 melanoma it was 21%. The growth in the test on UACC-62 melanoma is 88.3%; with LOX IMVI melanoma, 25.9%; in the test on SK-MEL-28 melanoma, 83.7%.

As to `Cc1ccc(NCCN(C)CC(C)O)c2c(=O)c3ccccc3sc12` (centres undefined), the growth is 32.7% in the test on HCT-15 colon; 7.09% (active) with HT29 colon; 57% with SNB-75 CNS; 54.5% in the test with SNB-19 CNS; 41% in the test with PC-3 prostate; 58.1% in the test with SK-MEL-5 melanoma. Besides, the growth in the test with UACC-62 melanoma is -2.71% (active); in the test on LOX IMVI melanoma, 12.6%; with SK-MEL-28 melanoma it was 57%.

`COc1cc(-c2csc(NC(=O)Nc3cc(C(F)(F)F)cc(C(F)(F)F)c3)n2)cc(OC)c1OC`: the growth with HCT-15 colon is 11.8%; in the test with HT29 colon it was 7.94% (active); in the test with SNB-75 CNS, 34.1%; with SNB-19 CNS, 25.3%; in the test on PC-3 prostate, 4.29% (active); with SK-MEL-5 melanoma it was -4.49% (active). In addition, the results for the growth in the test on UACC-62 melanoma, in the test on LOX IMVI melanoma and in the test on SK-MEL-28 melanoma were 18.7%, 6.63% (active) and 17.6%, respectively.

On to `C[C@]12CCC3c4ccc(O)cc4C[C@@H](CCCCCCCCCS(=O)CCCC(F)(F)C(F)(F)F)C3C1CC[C@@H]2O` (some centres undefined), for which the growth was 71.6% in the test on HCT-15 colon; 72.1% in the test on HT29 colon; 64.4% in the test with SNB-75 CNS; 89.8% with SNB-19 CNS; 52.5% with PC-3 prostate; 76% with SK-MEL-5 melanoma. Further, the results for the growth in the test with UACC-62 melanoma, with LOX IMVI melanoma and with SK-MEL-28 melanoma were 83.3%, 90.1% and 97.1%, respectively.

Regarding `CCCCCCCCCCCC[n+]1c(C)cc(N)c2ccccc21`, the growth in the test with HCT-15 colon was 34.7%; in the test with HT29 colon, -8.54% (active); in the test with SNB-75 CNS, 3.98% (active); with SNB-19 CNS, 9.29% (active); with PC-3 prostate, -6.19% (active); in the test on SK-MEL-5 melanoma it was -96.7% (active). Besides, the values for the growth in the test on UACC-62 melanoma, in the test on LOX IMVI melanoma and with SK-MEL-28 melanoma were -27.8% (active), -74.4% (active) and 29.5%, respectively.

Take `COc1ccc(-c2nn(-c3cccc(Cl)c3)cc2-c2cc(-c3ccccc3)nc(N)n2)cc1`: the growth was 44.5% in the test on HCT-15 colon; 19.5% in the test with HT29 colon; 89.9% in the test on SNB-75 CNS; 75.2% in the test with SNB-19 CNS; 40% in the test with PC-3 prostate; 73.3% in the test with SK-MEL-5 melanoma. Further, the growth was 74.3% in the test on UACC-62 melanoma, -84.1% (active) with LOX IMVI melanoma and 83.8% in the test with SK-MEL-28 melanoma.

On to `CN1C(C(=O)Nc2ccccn2)=C(O)c2sc(Cl)cc2S1(=O)=O`, for which the growth in the test on HCT-15 colon was 112%; in the test with HT29 colon, 103%; with SNB-75 CNS, 89.5%; in the test with SNB-19 CNS it was 104%; with PC-3 prostate it was 87.9%; in the test with SK-MEL-5 melanoma it was 102%. The growth with UACC-62 melanoma was 92.4%; in the test on LOX IMVI melanoma, 96%; with SK-MEL-28 melanoma, 102%.

For `C/C(=C/CCC(C)[C@@H]1CC[C@]2(C)C3=C(CC[C@@]12C)[C@@]1(C)CCC(=O)C(C)(C)[C@@H]1CC3)C(=O)O` (some centres undefined), the growth in the test on HCT-15 colon is -66.6% (active); with HT29 colon, -65.8% (active); in the test with SNB-75 CNS it was -68.1% (active); with SNB-19 CNS it was -78.1% (active); in the test with PC-3 prostate it was -29.8% (active); in the test on SK-MEL-5 melanoma it was -98.2% (active). Also, the growth in the test with UACC-62 melanoma was -92.4% (active); with LOX IMVI melanoma, -53.9% (active); in the test with SK-MEL-28 melanoma it was -83.9% (active).

As for `COc1ccc(-c2nn(-c3cccc(Cl)c3)cc2-c2c(C#N)c(=O)n3[nH]c(-c4ccc(C)cc4)nc3c2C#N)cc1`, the growth in the test with HCT-15 colon was 65.2%; with HT29 colon it was 5.33% (active); in the test on SNB-75 CNS it was 36.4%; in the test on SNB-19 CNS it was 64.2%; with PC-3 prostate, 68.6%; with SK-MEL-5 melanoma, 68.6%. For the same molecule, the growth in the test with UACC-62 melanoma is 57.1%; in the test with LOX IMVI melanoma it was 39.7%; in the test on SK-MEL-28 melanoma, 92.3%.

On to `Nc1nc(Cl)nc2c1ncn2C1O[C@H](CO)[C@@H](O)[C@@H]1F` (some centres undefined), for which the growth in the test on HCT-15 colon was 48.1%; with HT29 colon, 41.2%; with SNB-75 CNS, 37%; in the test with SNB-19 CNS, 19%; in the test with PC-3 prostate, 60.5%; in the test on SK-MEL-5 melanoma it was 32.1%. In addition, the figures for the growth in the test on UACC-62 melanoma, in the test on LOX IMVI melanoma and with SK-MEL-28 melanoma were -10.3% (active), 4.83% (active) and 73.8%, respectively.

Take `COc1ccc(/C(C#N)=C/c2ccccc2OC)cc1`: the growth with HCT-15 colon was 23.8%; in the test with HT29 colon it was 6.29% (active); in the test on SNB-75 CNS it was 28.4%; in the test with SNB-19 CNS, 51.9%; in the test on PC-3 prostate, 55.6%; in the test with SK-MEL-5 melanoma, 9.12% (active). Further, the growth is 41.6% in the test with UACC-62 melanoma, 37.2% in the test with LOX IMVI melanoma and 51.8% with SK-MEL-28 melanoma.
